Results as given in publication PMC5540273 (PLoS ONE, 2017).

tested on: TAOK1; conditions: concentration: 1 μM, replicates: in singlicate; n = 1
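Note: KINOMEscan kinase panel screen.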

SMILES	%Inh [%]
CC1=C(C(=O)Nc2cc3cn[nH]c3cc2F)C(c2ccc(C(F)(F)F)cc2)CC(=O)N1 (stereo not drawn) [GSK429286]	0
COC(=O)c1c(-c2ccccc2)c2cc(OC)ccc2c(=O)n1Cc1ccccc1	0
O=C(O)COc1ncnc2cc(-c3ccc4[nH]ncc4c3)sc12	0
Nc1nc(-c2nccs2)c(-c2ccnc3ccccc23)s1 [GW693542]	0
Cn1cncc1-c1ccc2ncnc(Nc3ccc(OCc4ccccc4)cc3)c2c1 [GW320571]	0
O=C(Nc1ccc2c(c1)OCO2)NC1CCN(c2ccnc(Nc3ccc(F)cc3)n2)C1 (stereo not drawn) [GSK1379724]	0
Cc1ccccc1-n1cnc2c(N)ncnc21 [SKF-97510]	0
Cn1ccc2ncnc(Oc3ccc(NC(=O)Nc4ccccc4)cc3)c21	0
O=C1NC(=O)C(N2CCc3ccccc32)=C1c1ccccc1Cl [SB-373598]	15
O=C(Nc1ccccc1)Nc1cccc(Oc2ccc3nccn3n2)c1	0
Nc1ncnc2[nH]c(-c3ccccc3)nc12 [AH5015]	7
CS(=O)(=O)c1ccc(-c2c(-c3ncn[nH]3)sc(N3CCOCC3)c2C#N)cc1	0
Cc1c(O)cccc1Nc1ccnc2ccc(C(F)(F)F)cc12.Cl [GW466413]	0
CS(=O)(=O)c1ccc(-c2nc3n(c2-c2ccncc2)CCC3)cc1 [SKF-105942]	0
Cc1cc(NCC(c2ccccc2)c2ccccc2)nc(NCc2ccc(C(F)(F)F)cc2)n1 [GW497681]	0
Cl.NC(=O)c1cccc(Nc2nccc(Nc3ccc(Oc4cccc(Cl)c4)c(Cl)c3)n2)c1 [GW659008]	0
CC(C)(C)c1ccc(C(=O)Nc2cn3cc(Cl)ccc3n2)cc1	0
O=c1cc(N2CCOCC2)nc2n(Cc3cccc(Cl)c3Cl)ccn12 [GSK2286295]	0
CCCc1ccc(S(=O)(=O)NC2CCN(c3ccnc(Nc4ccc(F)cc4)n3)C2)cc1 (stereo not drawn) [GSK1379715]	0
O=S(=O)(c1ccc(-c2ccnc3[nH]ccc23)cc1)N1CCCC1 [GSK846226]	0
COc1ccc(C2=C(Nc3cccc(C(=O)O)c3)C(=O)NC2=O)cc1 [SB-390765]	28
